Source: PubChem BioAssay (NCI)
About 83,000 compounds went through this panel and 20% of them were active in at least one assay; those are over-represented in the sample as a whole.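 Step 1: grow cells in 96-well plates. Step 2: add test compound at a single concentration. Step 3: incubate 48 h. Step 4: record percent growth.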 The source made the active and inactive calls. How the source made its calls: active means growth percent below 10; inactive means the rest.

Each molecule was assayed on HL-60(TB) leukemia (assay: NCI-60 one-dose screen, 48 h (100 = growth as untreated, 0 = no growth, -100 = all killed)). Details: 10 µM unless noted.

SMILES	growth
COc1cc(/C=C2\C(=O)ON=C2C)cc(OC)c1OC	98.1% (inactive)
Cc1ccn2c3c(c(C(=O)O)c2c1)C(=O)c1ccccc1C3=O	73.2% (inactive)
CC(C)=CCc1cc(O)cc2c1OC(C=C(C)C)C1=C2C(=O)C2=C(NCCS2(=O)=O)C1=O (stereo not given)	-35.7% (active)
c1ccc2c(-c3cnn4cc(-c5ccc(N6CCNCC6)cc5)cnc34)ccnc2c1	-55.7% (active)
COc1cc(CC(=O)c2ccc(O)c(OC)c2)ccc1O	87% (inactive)
CCCCCCCCCCCCNC(=O)N[C@H](C(=O)N[C@H]1/C=C/CCNC(=O)/C=C/[C@H](C)NC1=O)C(C)C	-25.2% (active)
COc1cc(Cl)cc(-c2nn(-c3cccc(NC(=O)c4ccc(Cl)c(Cl)c4)c3)cc2-c2ccncc2)c1	94.1% (inactive)
C=CC1CN2CCC1CC2C(O)c1ccnc2ccc(OC)cc12 (stereo not given)	103% (inactive)
O=C1c2ccccc2C(=O)c2c1ccc1[nH]c(-c3cccs3)nc21	93.6% (inactive)
Sc1ccc(Nc2c3ccccc3nc3ccccc23)cc1	31.7% (inactive)
CC1(C)CC(=O)C2=C(C1)C(c1ccc(Cl)cc1)n1ncc(C#N)c1N2 (stereo not given)	97.9% (inactive)
Cc1ccc(/C=C2\Oc3ccc(O)c(O)c3C2=O)cc1	14.7% (inactive)
COC(=O)[C@@H](Cc1c[nH]c2ccccc12)NC(=O)/C=C/c1ccccc1	0.51% (active)
C[C@@H]1COC(Nc2ccc3ncnc(Nc4ccc(OCc5nccs5)c(Cl)c4)c3c2)=N1	31.3% (inactive)
O=S1(=O)N(Cc2ccccc2)[C@@H](Cc2ccccc2)[C@H](O)[C@H](O)[C@H](Cc2ccccc2)N1Cc1ccccc1	-4.17% (active)
